Reference: PubChem BioAssay (NCATS)
Records with an inconclusive call do not appear. Calls of active or inactive are those of the source. Calls follow the shape of the dose curve; as a rule, active = well fitted curve in the direction sought with a large enough effect; inconclusive = small, poorly fitted or top-dose-only effect, or another doubt; inactive = no such curve, though single readings can be large; an effect the other way counts as inactive or inconclusive. Starred links: 1 amine or outer side, 2 acyl side, 3 side chain; linkers in the order of their positions; H or OH if unused. Positions of bridges follow the written chain, without caps; N, C: chain ends. Non-standard residues stand in square brackets, D forms with d. Residues, ends and D or L forms follow the SMILES beside them. Chains are numbered I, II in the order given. Actinocin(9to1) = Cc1c2oc3c(C)ccc(C(=O)[*:1])c3nc-2c(C(=O)[*:2])c(N)c1=O; NMeV = CN[CH](C(=O)O)C(C)C; Sar = CNCC(=O)O

Tests used:
[1] = qHTS of pediatric cancer cell lines to identify multiple opportunities for drug repurposing: Primary screen for Rh41 cells (AID 1347108); also: nearly all actives have a fitted effect of over 70% in size; also: potency is read from the fitted curve at half-maximal effect;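 as to activity change, negative = cytotoxic: luminescence drop marks cytotoxic hits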
In short: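 Plated cells (500-1,000 per well, growth media) were allowed to settle for 5 hours, treated with compound dilutions for 48 hours, then lysed with CellTiter-Glo for 15 min at room temperature before luminescence reading.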

[2] = qHTS of pediatric cancer cell lines to identify multiple opportunities for drug repurposing: Confirmatory screen for NB1643 cells (AID 1347109); also: nearly all actives have a fitted effect of over 45% in size; also: potency is read from the fitted curve at half-maximal effect;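 as to activity change, negative = cytotoxic: plate controls were DMSO for no effect and bortezomib for full effect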
In short: (§1)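 Cells (500-1,000/well) rested 5 h, then received compounds for 48 h; metabolically active cells were measured by CellTiter-Glo luminescence. Final concentrations spanned up to 46 µM (MIPE, 11-point) or 0.59 nM-46 µM (NPC, 8-point) in primary screens, 11-point in follow-ups.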

[3] = qHTS of pediatric cancer cell lines to identify multiple opportunities for drug repurposing: Confirmatory screen for A673 cells (AID 1347110);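 also: potency is read from the fitted curve at half-maximal effect; cells exposed to compound for 48 h before the viability read; nearly all actives have a fitted effect of over 65% in size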
In short: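 Viability was read as ATP luminescence (CellTiter-Glo) after 48 h of compound exposure at 37 C in A673 cells seeded at 500-1,000/well. Titrations reached 46 uM final, with 11 points in the confirmatory screen. Concentration-response curves were fitted directly.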

[4] = qHTS of pediatric cancer cell lines to identify multiple opportunities for drug repurposing: Confirmatory screen for SK-N-MC cells (AID 1347111);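 also: potency is read from the fitted curve at half-maximal effect; cells exposed to compound for 48 h before the readout; nearly all actives have a fitted effect of over 70% in size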
In short: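 Seed 500-1,000 cells/well; rest 5 h at 37 degrees C. Pin-transfer compounds, 11-point titration. Incubate 48 h. Add CellTiter-Glo, 15 min RT, read luminescence.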

[5] = qHTS of pediatric cancer cell lines to identify multiple opportunities for drug repurposing: Confirmatory screen for BT-12 cells (AID 1347112); also: nearly all actives have a fitted effect of over 55% in size; also: potency is read from the fitted curve at half-maximal effect; as to activity change, negative = cytotoxic: % is scaled to controls: 0 for no effect and ±100 for the full control effect
In short: as §1

[6] = qHTS of pediatric cancer cell lines to identify multiple opportunities for drug repurposing: Confirmatory screen for LAN-5 cells (AID 1347113); also: nearly all actives have a fitted effect of over 65% in size; also: potency is read from the fitted curve at half-maximal effect
In short: as §1

[7] = qHTS of pediatric cancer cell lines to identify multiple opportunities for drug repurposing: Confirmatory screen for DAOY cells (AID 1347114); also: nearly all actives have a fitted effect of over 65% in size; also: potency is read from the fitted curve at half-maximal effect; as to activity change, negative = cytotoxic: % is scaled to controls: 0 for no effect and ±100 for the full control effect
In short: (§2)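 Viability measured as metabolically active cells via CellTiter-Glo luminescence following 48 hours of compound exposure, 11-point dilutions in confirmatory testing. 500-1,000 cells/well plated 5 hours before dosing; controls were DMSO and 2.3 µM bortezomib.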

[8] = qHTS of pediatric cancer cell lines to identify multiple opportunities for drug repurposing: Confirmatory screen for NB-EBc1 cells (AID 1347115);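 also: potency is read from the fitted curve at half-maximal effect; cells exposed to compound for 48 h before the viability read; nearly all actives have a fitted effect of over 45% in size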
In short: as §1

[9] = qHTS of pediatric cancer cell lines to identify multiple opportunities for drug repurposing: Confirmatory screen for SJ-GBM2 cells (AID 1347116); also: nearly all actives have a fitted effect of over 60% in size; also: potency is read from the fitted curve at half-maximal effect;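 as to activity change, negative = cytotoxic: plate controls were DMSO for no effect and bortezomib for full effect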
In short: as §2

[10] = qHTS of pediatric cancer cell lines to identify multiple opportunities for drug repurposing: Confirmatory screen for BT-37 cells (AID 1347117); details: BT-37 pediatric cancer cells, viability; activity change, negative = cytotoxic: at 45.9 µM (top of the series); also: nearly all actives have a fitted effect of over 55% in size; also: potency is read from the fitted curve at half-maximal effect;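 as to activity change, negative = cytotoxic: plate controls were DMSO for no effect and bortezomib for full effect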
In short: as §1

[11] = qHTS of pediatric cancer cell lines to identify multiple opportunities for drug repurposing: Confirmatory screen for TC32 cells (AID 1347118);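 also: potency is read from the fitted curve at half-maximal effect; cells exposed to compound for 48 h before the read; nearly all actives have a fitted effect of over 65% in size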
In short: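 Luminescent CellTiter-Glo read-out of metabolically active TC32 cells after 48 h compound exposure. Primary: MIPE 11-point, 0.78 nM–46 µM; NPC 8-point, 0.59 nM–46 µM. Confirmatory: 11-point dilutions.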

[12] = qHTS of pediatric cancer cell lines to identify multiple opportunities for drug repurposing: Confirmatory screen for MG 63 (6-TG R) cells (AID 1347119); also: nearly all actives have a fitted effect of over 55% in size; also: potency is read from the fitted curve at half-maximal effect
In short: as §1

[13] = qHTS of pediatric cancer cell lines to identify multiple opportunities for drug repurposing: Confirmatory screen for U-2 OS cells (AID 1347122); also: nearly all actives have a fitted effect of over 65% in size; also: potency is read from the fitted curve at half-maximal effect
In short: as §1

[14] = qHTS of pediatric cancer cell lines to identify multiple opportunities for drug repurposing: Confirmatory screen for Rh41 cells (AID 1347123); also: nearly all actives have a fitted effect of over 60% in size; also: potency is read from the fitted curve at half-maximal effect;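 as to activity change, negative = cytotoxic: plate controls were DMSO for no effect and bortezomib for full effect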
In short: as §1

[15] = qHTS of pediatric cancer cell lines to identify multiple opportunities for drug repurposing: Confirmatory screen for RD cells (AID 1347124); also: potency is read from the fitted curve at half-maximal effect; as to activity change, negative = cytotoxic: % is scaled to controls: 0 for no effect and ±100 for the full control effect
In short: as §1

[16] = qHTS of pediatric cancer cell lines to identify multiple opportunities for drug repurposing: Primary screen for control Hh wild type fibroblast cells (AID 1347106);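 also: % is scaled to controls: 0 for no effect and ±100 for the full control effect; a drop in luminescence marks cytotoxicity and a rise apparent proliferation; nearly all actives have a fitted effect of over 55% in size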
In short: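 Viability after 48 h compound treatment at 37C, 500-1,000 cells/well, read as ATP luminescence with CellTiter-Glo. Primary screens used 11-point (MIPE, 0.78 nM-46 µM) or 8-point (NPC, 0.59 nM-46 µM) final concentrations; follow-up screens used 11-point dilutions.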

[17] = qHTS of pediatric cancer cell lines to identify multiple opportunities for drug repurposing: Confirmatory screen for control Hh wild type fibroblast cells (AID 1347121);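 also: plate controls were DMSO for no effect and bortezomib for full effect; nearly all actives have a fitted effect of over 70% in size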
In short: as §1

[18] = qHTS of pediatric cancer cell lines to identify multiple opportunities for drug repurposing: Primary screen for Rh30 cells (AID 1347107); also: % is scaled to controls: 0 for no effect and ±100 for the full control effect; nearly all actives have a fitted effect of over 75% in size
In short: as §1

[19] = qHTS of pediatric cancer cell lines to identify multiple opportunities for drug repurposing: Confirmatory screen for Rh18 cells (AID 1347125); also: nearly all actives have a fitted effect of over 55% in size; also: potency is read from the fitted curve at half-maximal effect; as to activity change, negative = cytotoxic: % is scaled to controls: 0 for no effect and ±100 for the full control effect
In short: as §1

CC[C@@]1([C@@H]2O[C@@H]([C@H]3O[C@@](O)(CO)[C@H](C)C[C@H]3C)C[C@H]2C)CC[C@H]([C@]2(C)CC[C@]3(C[C@H](O)[C@@H](C)[C@@H]([C@@H](C)[C@@H](OC)[C@H](C)C(=O)O)O3)O2)O1
active: Potency [2] 362 nM | Potency [3] 1020 nM | Potency [4] 229 nM | Potency [5] 1150 nM | Potency [6] 362 nM | Potency [7] 3230 nM | Potency [8] 1620 nM | Potency [9] 1150 nM | Potency [10] 204 nM | Potency [11] 288 nM | Potency [12] 512 nM | Potency [13] 2570 nM | Potency [14] 910 nM | Potency [15] 2290 nM
inactive: Potency [1]

CCOC(=O)[C@@H](N)Cc1ccc(-c2cc(O[C@H](c3ccc(Cl)cc3-n3ccc(C)n3)C(F)(F)F)nc(N)n2)cc1
active: Potency [4] 32900 nM | Potency [6] 23300 nM | Potency [11] 23300 nM | Potency [14] 14700 nM
inactive: Potency [16] | Potency [7] | Potency [9] | Potency [17]

Cc1c2oc3c(C)ccc(C(=O)NC4C(=O)NC(C(C)C)C(=O)N5CCCC5C(=O)N(C)CC(=O)N(C)C(C(C)C)C(=O)OC4C)c3nc-2c(C(=O)NC2C(=O)NC(C(C)C)C(=O)N3CCCC3C(=O)N(C)CC(=O)N(C)C(C(C)C)C(=O)OC2C)c(N)c1=O (stereo unspecified) (I: TVP[Sar][NMeV] / II: TVP[Sar][NMeV]; ester I:1-I:C, II:1-II:C; linker I:N-II:N via Actinocin(9to1); configuration not given here)
active: Potency [1] 1 nM | Potency [3] 14.7 nM | Potency [4] 7.4 nM | Potency [5] 29.3 nM | Potency [6] 2.3 nM | Potency [7] 36.9 nM | Potency [10] 2.6 nM | Potency [11] 16.5 nM | Potency [14] 18.5 nM | Potency [19] 29.3 nM
inactive: Potency [18] | Potency [2] | Potency [17]

Oc1ccc(-c2ccc(-c3cc(Nc4cccc(CNC5CC5)c4)n[nH]3)cc2)c(O)c1
inactive: Potency [16] | Potency [12]
active: Potency [1] 14800 nM | Potency [3] 2330 nM | Potency [4] 827 nM | Potency [5] 8270 nM | Potency [6] 2330 nM | Potency [7] 6570 nM | Potency [9] 14700 nM | Potency [10] 6570 nM | Potency [11] 2330 nM | Potency [13] 5220 nM | Potency [14] 3690 nM | Potency [15] 5220 nM | Potency [19] 16500 nM

Cn1cc(-c2cnn3c(N)c(Br)c([C@H]4CCCNC4)nc23)cn1
active: Potency [1] 2350 nM | Potency [2] 1850 nM | Potency [3] 14700 nM | Potency [4] 827 nM | Potency [6] 5850 nM | Potency [10] 3690 nM | Potency [11] 5850 nM | Potency [13] 2930 nM | Potency [14] 23300 nM
inactive: Potency [18] | Potency [5] | Potency [15] | Potency [19]

CN(C)CCN1C(=O)c2cccc3cc(N)cc(c23)C1=O
active: Potency [1] 23500 nM

COc1cc2c(cc1OC)[C@@H]1C(=O)c3ccc4c(c3O[C@@H]1CO2)C=CC(C)(C)O4
active: Potency [3] 16500 nM | Potency [4] 2330 nM | Potency [6] 3690 nM | Potency [7] 185 nM | Potency [8] 827 nM | Potency [10] 2080 nM | Potency [12] 104 nM | Potency [13] 329 nM | Potency [14] 13100 nM

Oc1ccc([C@@H]2Oc3ccc(O)cc3[C@@H]3CCC[C@@H]32)cc1
active: Potency [1] 18700 nM

CC(=O)SCC(Cc1ccccc1)C(=O)NCC(=O)OCc1ccccc1 (stereo unspecified)
active: Potency [1] 5900 nM
inactive: Potency [2] | Potency [6] | Potency [7] | Potency [9] | Potency [10] | Potency [12] | Potency [13] | Potency [15] | Potency [19]

COc1cc(C=CC(=O)CC(=O)C=Cc2ccc(O)c(OC)c2)ccc1O
active: Potency [1] 30300 nM | Potency [2] 30200 nM | Potency [4] 15100 nM | Potency [6] 26900 nM | Potency [10] 30200 nM | Potency [11] 9550 nM | Potency [12] 26900 nM | Potency [14] 17000 nM

CCC(C=C[C@@H]1OC(=O)C=C[C@H]1C)=C[C@H](C)CC=CC(C)=C[C@@H](C)C(=O)[C@@H](C)[C@H](O)[C@@H](C)CC(C)=CC(=O)O
active: Potency [1] 24.7 nM | Potency [3] 32.2 nM | Potency [4] 6.4 nM | Potency [6] 5.1 nM | Potency [7] 12.8 nM | Potency [10] 5.7 nM | Potency [11] 14.4 nM | Potency [13] 9.1 nM | Potency [14] 12.8 nM | Potency [15] 12.8 nM | Potency [19] 9.1 nM
inactive: activity change, negative = cytotoxic [18] -1.27% [at 1.86 µM]

CCOc1cc2ncc(C#N)c(Nc3ccc(OCc4ccccn4)c(Cl)c3)c2cc1NC(=O)C=CCN(C)C
active: Potency [3] 10400 nM | Potency [4] 10400 nM | Potency [9] 4140 nM | Potency [14] 2930 nM | Potency [15] 2330 nM

CCc1cnn2c(NCc3ccc[n+]([O-])c3)cc(N3CCCC[C@@H]3CCO)nc12
inactive: Potency [18] | Potency [7] | Potency [13] | Potency [14] | Potency [15]
active: Potency [1] 74.3 nM
